Experimental findings from PubChem BioAssay (NCATS) are described below.

Several values for one entry are separate records, joined by “and”; a condition that tells them apart may be missing. Identical values can stand only once. Results filed as inconclusive are left out. Activity calls are given as the source filed them. Calls follow the shape of the dose curve; as a rule, active = well fitted activation curve with a large enough effect in the signal ratio; inconclusive = small, poorly fitted or top-dose-only effect, or a change in a side signal; inactive = flat fitted curve, though single readings scatter; the % refers to the signal ratio.

This assay in a line: qHTS assay for small molecule activators of the nuclear factor-kappa B (NF-kB) signaling pathway (AID 651749). Also: series mostly up to about 77 µM; % of control where 0% means no effect. Conditions: NF-kB-bla ME-180 cells, beta-lactamase FRET ratio, 16 h; stronger effect = higher value. The text has this: National Center for Advancing Translational Sciences [NCATS] NIH Chemical Genomics Center [NCGC] U.S. Environmental Protection Agency [EPA] National Institutes of Environmental Health Sciences [NIEHS] National Toxicology Program [NTP] Assay Overview: Transcription factors and their stimulated target gene expression play pivotal roles across many cellular processes including responses to environmental stimuli. Proper regulation of associated pathways is critical to maintain cell health and function. Constitutive activation of transcription factor pathways has been implicated in tumors as it may block cellular functions such as apoptosis and lead to invasion and metastasis. One important transcription factor that stimulates gene expression in response to cytokines, UV radiation, and other stimuli is nuclear factor-kappa B (NF-kB). To measure activation of the NF-kB pathway, the NF-kB-bla ME-180 cell line stably expressed beta-lactamase reporter gene under the regulation of a NF-kB response element was obtained from Invitrogen. This assay allows measurement of the NF-kB pathway activity induced by compounds in a ME-180 cell line. This system quantitates NF-kB activity using a FRET-based assay system where beta-lactamase expression disrupts FRET, allowing for fluorescent measurement of activity.
Assay Protocol Summary: For toxicology screening, 2,000 cells in 5 uL/well were dispensed into black, clear-bottom 1536-well plates using a Multidrop Combi (Thermo Scientific) dispenser. Following transfer of 23 nL compound or DMSO vehicle by a pin tool, the plates were incubated 16 hr at 37C and 5% CO2.
For orientation: qHTS replaces the single test concentration by a dilution series.
With `COc1ccc(C(=O)c2ccccc2)c(O)c1`, the activation was 0.344% (inactive) and -5.21% (inactive).
The result for `CCCCOC(=O)CC(CC(=O)OCCCC)(OC(C)=O)C(=O)OCCCC` reads -0.845% (inactive).
The result for `CCCCCCCCCCCCCCCCO` reads -1.7% (inactive); that for `NCCNc1cccc2ccccc12`, -0.261% (inactive) and 2.79% (inactive).
The same measure for `CC1(COc2ccc(CC3SC(=O)NC3=O)cc2)CCCCC1` (centres undefined): 0.57% (inactive).
For `CC1(C)OC[C@@H]2O[C@@]3(C(=O)O)OC(C)(C)O[C@H]3[C@@H]2O1`, the activation is 0.144% (inactive).
The result for `CCCCCCCCOc1ccc(C(=O)c2ccccc2)c(O)c1` reads -6.3% (inactive).
For the compound `Oc1c(Cl)cc(Cl)c(Cl)c1Cc1c(O)c(Cl)cc(Cl)c1Cl`, the activation is -1.07% (inactive).
The result for `O=C(O)c1ccc(S(=O)(=O)N(Cl)Cl)cc1` reads -0.114% (inactive); that for `C=C[C@H]1CN2CC[C@H]1C[C@@H]2[C@@H](O)c1ccnc2ccc(OC)cc12`, -0.176% (inactive).
Consider `COc1ccc(C(Cl)=C(c2ccc(OC)cc2)c2ccc(OC)cc2)cc1`, for which the activation was 3.39% (inactive).
The same measure for `CC(C)(C)CC(C)(C)c1ccc(O)c(-n2nc3ccccc3n2)c1`: 1.97% (inactive); for `CCCCCCCCCCCCCCCC(=O)O`: -0.401% (inactive).
The same measure for `CCCCC(CC)COC(=O)c1ccc(N(C)C)cc1` (centres undefined): -1.46% (inactive) and -0.821% (inactive).
The result for `C#C[C@]1(O)CC[C@H]2[C@@H]3CCC4=Cc5oncc5C[C@]4(C)[C@H]3CC[C@@]21C` reads 0.141% (inactive); that for `NC(=O)c1ccccc1O`, -1.49% (inactive); that for `CCCN(CCC)S(=O)(=O)c1ccc(C(=O)O)cc1`, 0.183% (inactive) and -3.09% (inactive).
With `OC[C@H]1O[C@@H]2O[C@H]3[C@H](O)[C@@H](O)[C@@H](O[C@H]4[C@H](O)[C@@H](O)[C@@H](O[C@H]5[C@H](O)[C@@H](O)[C@@H](O[C@H]6[C@H](O)[C@@H](O)[C@@H](O[C@H]7[C@H](O)[C@@H](O)[C@@H](O[C@H]8[C@H](O)[C@@H](O)[C@@H](O[C@H]1[C@H](O)[C@H]2O)O[C@@H]8CO)O[C@@H]7CO)O[C@@H]6CO)O[C@@H]5CO)O[C@@H]4CO)O[C@@H]3CO`, the activation was -1.13% (inactive).
`CCCCCCCCCCCCCC(=O)OC(C)C`: the activation is 0.876% (inactive).
